Laboratory results reported in PubChem BioAssay (EPA / NIEHS).
“And” between values parts separate entries of the source, which are not always exact repeats. Equal entries are not always repeated. A structure can be active in one record and inactive in another. The source made the active and inactive calls. How the source made its calls: active means hit-call score of the fitted dose curve at least 0.9, where 1 is the maximum; inactive means score below 0.9.

Legend:
[1] = ATG_GLI_CIS: Attagene CIS-FACTORIAL HepG2 Assay for human Zinc Finger Protein GLI1 (AID 2282945); settings: HepG2, Attagene cis-factorial reporter mRNA, GLI element; actives raise or lower the signal
In short: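 Transiently transfected HepG2 cells report endogenous transcription factor activity via cis-element-driven reporter units. After 24 h compound exposure, reporter mRNA was measured by RT-PCR with capillary electrophoresis; bidirectional fitting against DMSO baseline.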

[2] = target: Bile acid receptor (Homo sapiens) (UniProt Q96RI1); test: ATG_IR1_CIS: Attagene CIS-FACTORIAL HepG2 Assay for human Nuclear Receptor Subfamily 1 Group H Member 4 (NR1H4), IR1 submotif (AID 2282946); settings: IR1 reporter transcription, actives raise or lower the signal
Chain of Bile acid receptor (Homo sapiens) (Q96RI1 whole entry, looked up): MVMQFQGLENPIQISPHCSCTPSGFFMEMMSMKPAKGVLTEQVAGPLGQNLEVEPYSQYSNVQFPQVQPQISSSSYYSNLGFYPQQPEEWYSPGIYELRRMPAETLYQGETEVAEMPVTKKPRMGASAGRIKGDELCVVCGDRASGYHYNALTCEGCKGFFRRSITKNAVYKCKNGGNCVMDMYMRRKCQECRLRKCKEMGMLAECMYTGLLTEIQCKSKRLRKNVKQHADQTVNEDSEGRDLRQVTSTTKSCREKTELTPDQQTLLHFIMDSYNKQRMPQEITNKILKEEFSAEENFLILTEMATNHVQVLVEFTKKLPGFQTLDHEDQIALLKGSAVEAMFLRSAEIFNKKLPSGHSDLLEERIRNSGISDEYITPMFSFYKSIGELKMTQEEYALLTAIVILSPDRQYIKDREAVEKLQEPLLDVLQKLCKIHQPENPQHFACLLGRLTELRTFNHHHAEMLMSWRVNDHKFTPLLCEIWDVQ
In short: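 HepG2 cells transiently transfected with multiple cis-promoter-driven reporter units to measure endogenous transcription factor activity; 24 h exposure. Reporter mRNA read by RT-PCR, FAM labelling, HpaI digestion and capillary electrophoresis. Bidirectional fit versus DMSO.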

[3] = ATG_GRE_CIS: Attagene CIS-FACTORIAL HepG2 Assay for human Glucocorticoid Response Elements (GRE) (AID 2282947); settings: HepG2 GRE cis-reporter, Attagene multiplex mRNA; actives raise or lower the signal
In short: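 Endogenous transcription factor activity is read through cis-element reporter constructs transiently transfected into HepG2 cells. After 24 h treatment, labelled RT-PCR products are resolved by capillary electrophoresis; DMSO sets baseline for bidirectional curve fitting.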

[4] = ATG_ISRE_CIS: Attagene CIS-FACTORIAL HepG2 Assay for human Interferon Regulatory Factor 1 (IRF1) binding to an Interferon-Stimulated Response Element (ISRE) (AID 2282948); settings: HepG2 ISRE cis-reporter (Attagene), mRNA transcription readout; actives raise or lower the signal
In short: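 Quantitation relies on labelled RT-PCR fragments separated by capillary electrophoresis. Human HepG2 cells bearing cis-promoter reporter constructs were treated 24 h; DMSO served as baseline for bidirectional fitting.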

[5] = ATG_M_32_CIS: Attagene CIS-FACTORIAL HepG2 Assay for M32 Transcription Factor (Internal Marker) (AID 2282949); settings: HepG2 Attagene cis-factorial M32 reporter, mRNA; actives raise or lower the signal;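 further: background control marker of the multiplexed CIS panel rather than a real target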
In short: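 Internal background marker read-out: RT-PCR/capillary electrophoresis fluorescence of reporter transcripts from transiently transfected HepG2 cells after 24 h chemical exposure. Activity fitted bidirectionally relative to DMSO negative control.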

[6] = ATG_M_06_CIS: Attagene CIS-FACTORIAL HepG2 Assay for M06 Transcription Factor (Internal Marker) (AID 2282950); settings: HepG2 Attagene CIS-FACTORIAL M06 internal marker reporter; actives raise or lower the signal
In short: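 Terse: HepG2, transient MRTU transfection (FuGene 6), 24 h dosing; total RNA, oligo(dT) RT, PCR, FAM label, HpaI cut, capillary electrophoresis; bidirectional fit vs DMSO baseline; background-control endpoint.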

[7] = target: Hypoxia-inducible factor 1-alpha (Homo sapiens) (UniProt Q16665); test: ATG_HIF1a_CIS: Attagene CIS-FACTORIAL HepG2 Assay for human Hypoxia Inducible Factor 1 (HIF1A) (AID 2282951); settings: HepG2 Attagene cis-factorial HIF1a reporter transcription; actives raise or lower the signal
Chain of Hypoxia-inducible factor 1-alpha (Homo sapiens) (Q16665 whole entry, looked up): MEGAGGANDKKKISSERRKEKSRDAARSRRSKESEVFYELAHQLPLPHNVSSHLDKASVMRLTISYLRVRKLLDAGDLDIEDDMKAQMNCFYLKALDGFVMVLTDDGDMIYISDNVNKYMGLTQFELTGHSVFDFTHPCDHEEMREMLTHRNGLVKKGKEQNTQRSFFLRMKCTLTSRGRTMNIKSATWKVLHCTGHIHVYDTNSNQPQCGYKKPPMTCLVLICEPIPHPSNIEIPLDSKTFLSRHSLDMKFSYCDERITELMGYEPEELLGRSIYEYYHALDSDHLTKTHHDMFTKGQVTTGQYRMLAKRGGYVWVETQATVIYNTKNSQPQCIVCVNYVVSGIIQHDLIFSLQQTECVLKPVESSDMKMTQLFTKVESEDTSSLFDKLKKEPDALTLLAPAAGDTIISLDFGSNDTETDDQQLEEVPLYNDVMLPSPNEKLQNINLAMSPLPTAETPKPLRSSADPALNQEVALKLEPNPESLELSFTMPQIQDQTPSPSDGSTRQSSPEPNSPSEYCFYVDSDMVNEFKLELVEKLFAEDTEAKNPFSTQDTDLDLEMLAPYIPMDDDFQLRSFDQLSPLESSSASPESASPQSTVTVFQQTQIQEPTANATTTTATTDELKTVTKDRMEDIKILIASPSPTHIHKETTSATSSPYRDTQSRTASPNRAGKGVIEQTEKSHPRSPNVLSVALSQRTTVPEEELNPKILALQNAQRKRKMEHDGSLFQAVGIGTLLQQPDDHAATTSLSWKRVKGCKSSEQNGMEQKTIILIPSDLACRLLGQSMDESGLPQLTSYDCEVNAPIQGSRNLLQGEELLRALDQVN
In short: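 Activity is fitted in both directions relative to DMSO. Reporter transcripts are read by RT-PCR, fluorescent primer extension and capillary electrophoresis after 24 h chemical treatment. The cells are HepG2 carrying transiently transfected cis-element-driven reporter units responding to endogenous factors.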

[8] = target: Hepatocyte nuclear factor 6 (Homo sapiens) (UniProt Q9UBC0); test: ATG_HNF6_CIS: Attagene CIS-FACTORIAL HepG2 Assay for human Hepatocyte Nuclear Factor 6 (HNF6) (AID 2282952); settings: HepG2 Attagene cis-factorial HNF6 reporter transcription; actives raise or lower the signal
Chain of Hepatocyte nuclear factor 6 (Homo sapiens) (Q9UBC0 whole entry, looked up): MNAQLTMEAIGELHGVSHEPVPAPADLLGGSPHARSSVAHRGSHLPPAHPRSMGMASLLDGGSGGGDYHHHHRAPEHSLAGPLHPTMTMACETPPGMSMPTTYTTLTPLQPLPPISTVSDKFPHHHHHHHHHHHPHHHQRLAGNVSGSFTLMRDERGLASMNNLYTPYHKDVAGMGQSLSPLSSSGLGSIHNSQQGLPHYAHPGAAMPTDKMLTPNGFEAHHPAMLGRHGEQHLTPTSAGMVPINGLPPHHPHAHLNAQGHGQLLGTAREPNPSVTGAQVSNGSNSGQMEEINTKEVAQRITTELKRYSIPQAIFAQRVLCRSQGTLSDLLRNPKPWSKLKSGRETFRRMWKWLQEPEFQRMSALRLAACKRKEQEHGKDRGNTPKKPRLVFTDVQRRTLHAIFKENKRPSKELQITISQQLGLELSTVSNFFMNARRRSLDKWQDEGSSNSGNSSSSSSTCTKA
In short: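 Multiplexed mRNA reporter assay in transfected HepG2; 24 h dosing; RT-PCR plus capillary electrophoresis fluorescence; DMSO-referenced bidirectional curve fitting.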

[9] = target: Heat shock factor protein 1 (Homo sapiens) (UniProt Q00613); test: ATG_HSE_CIS: Attagene CIS-FACTORIAL HepG2 Assay for human Heat Shock Transcription Factor 1 (HSE) (AID 2282953); settings: HepG2 HSE cis-reporter, Attagene RNA transcription; actives raise or lower the signal
Chain of Heat shock factor protein 1 (Homo sapiens) (Q00613 whole entry, looked up, the tested form may be a part): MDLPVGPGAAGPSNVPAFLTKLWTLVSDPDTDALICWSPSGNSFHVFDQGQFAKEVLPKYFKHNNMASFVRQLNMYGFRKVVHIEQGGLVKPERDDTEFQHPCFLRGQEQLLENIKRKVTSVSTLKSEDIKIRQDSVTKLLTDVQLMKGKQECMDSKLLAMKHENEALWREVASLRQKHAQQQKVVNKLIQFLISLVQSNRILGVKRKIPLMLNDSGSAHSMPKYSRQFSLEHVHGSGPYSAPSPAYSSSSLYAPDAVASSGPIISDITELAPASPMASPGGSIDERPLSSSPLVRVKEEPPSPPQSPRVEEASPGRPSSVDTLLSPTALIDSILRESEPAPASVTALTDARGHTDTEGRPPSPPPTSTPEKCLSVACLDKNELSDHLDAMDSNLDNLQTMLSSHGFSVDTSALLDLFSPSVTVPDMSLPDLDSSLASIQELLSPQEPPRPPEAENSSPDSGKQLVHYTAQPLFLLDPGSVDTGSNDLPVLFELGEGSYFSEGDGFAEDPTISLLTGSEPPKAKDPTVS
In short: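 Read-out: fluorescence of reporter-specific RT-PCR fragments separated by capillary electrophoresis. HepG2 carrying transfected cis-element reporter units; 24 h dosing; activity fitted in both directions relative to DMSO baseline.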

[10] = ATG_MRE_CIS: Attagene CIS-FACTORIAL HepG2 Assay for human Metal Responsive Element (MRE) (AID 2282954); settings: HepG2 MRE cis-reporter transcription, Attagene multiplex; actives raise or lower the signal
In short: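 Fluorescent reporter fragments separated by capillary electrophoresis give mRNA induction for the MRE unit after 24 h treatment of transfected HepG2 cells. Endogenous transcription-factor activity is read; DMSO serves as negative control and baseline.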

[11] = ATG_PBREM_CIS: Attagene CIS-FACTORIAL HepG2 Assay for human Phenobarbital-responsive Enhancer Module (PBREM) (AID 2282955); settings: HepG2 PBREM cis-reporter, Attagene multiplexed transcription; actives raise or lower the signal
In short: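 Endogenous transcription factor activity was read from reporter transcripts in transiently transfected human HepG2 liver cells after 24 h dosing. RT-PCR products were fluorescently labelled, HpaI-cut and sized by capillary electrophoresis; activity fitted bidirectionally against DMSO baseline.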

[12] = ATG_PXRE_CIS: Attagene CIS-FACTORIAL HepG2 Assay for human Pregnane X Receptor Element (PXRE) (AID 2282957); settings: HepG2 Attagene CIS-FACTORIAL PXRE reporter, mRNA; actives raise or lower the signal
In short: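 Cells: HepG2, transiently transfected reporter units under cis promoter control. Exposure: 24 h. Detection: reporter mRNA via RT-PCR/CE fluorescence; bidirectional fitting, DMSO-referenced.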

[13] = ATG_PPRE_CIS: Attagene CIS-FACTORIAL HepG2 Assay for human Peroxisome Proliferator-activated Response Element (PPRE) (AID 2282958); settings: HepG2 PPRE cis-element reporter, Attagene transcription factor profiling; actives raise or lower the signal
In short: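 Endogenous PPRE-driven transcription is measured in HepG2 cells carrying transfected multi-reporter constructs. Reporter transcripts are quantified by RT-PCR, HpaI digestion and capillary electrophoresis 24 h after dosing. DMSO baseline, bidirectional fit.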

[14] = ATG_RORE_CIS: Attagene CIS-FACTORIAL HepG2 Assay for human RAR-related Orphan Receptor Element (RORE) (AID 2282959); settings: HepG2 Attagene cis-factorial RORE reporter, mRNA; actives raise or lower the signal
In short: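 RORE reporter transcripts reflecting endogenous factor activity were read after 24 h compound exposure of transfected HepG2 cells, using reverse transcription, PCR, fluorescent labelling and capillary electrophoresis sizing. Gain or loss fitted against DMSO.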

[15] = ATG_Sox_CIS: Attagene CIS-FACTORIAL HepG2 Assay for human SRY-box transcription factor (SOX) (AID 2282960); settings: HepG2 Attagene cis-factorial SOX reporter, mRNA; actives raise or lower the signal
In short: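 Reporter transcripts, measured by RT-PCR and capillary electrophoresis of labelled fragments, report endogenous SOX transcription factor activity. Transiently transfected human HepG2 cells receive chemical for 24 h; changes in either direction are fitted relative to DMSO.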

[16] = target: Transcription factor Sp1 (Homo sapiens) (UniProt P08047); test: ATG_Sp1_CIS: Attagene CIS-FACTORIAL HepG2 Assay for human Specificity Protein 1 (Sp1) (AID 2282961); settings: HepG2 Sp1 cis-reporter transcription, actives raise or lower the signal
Chain of Transcription factor Sp1 (Homo sapiens) (P08047 whole entry, looked up): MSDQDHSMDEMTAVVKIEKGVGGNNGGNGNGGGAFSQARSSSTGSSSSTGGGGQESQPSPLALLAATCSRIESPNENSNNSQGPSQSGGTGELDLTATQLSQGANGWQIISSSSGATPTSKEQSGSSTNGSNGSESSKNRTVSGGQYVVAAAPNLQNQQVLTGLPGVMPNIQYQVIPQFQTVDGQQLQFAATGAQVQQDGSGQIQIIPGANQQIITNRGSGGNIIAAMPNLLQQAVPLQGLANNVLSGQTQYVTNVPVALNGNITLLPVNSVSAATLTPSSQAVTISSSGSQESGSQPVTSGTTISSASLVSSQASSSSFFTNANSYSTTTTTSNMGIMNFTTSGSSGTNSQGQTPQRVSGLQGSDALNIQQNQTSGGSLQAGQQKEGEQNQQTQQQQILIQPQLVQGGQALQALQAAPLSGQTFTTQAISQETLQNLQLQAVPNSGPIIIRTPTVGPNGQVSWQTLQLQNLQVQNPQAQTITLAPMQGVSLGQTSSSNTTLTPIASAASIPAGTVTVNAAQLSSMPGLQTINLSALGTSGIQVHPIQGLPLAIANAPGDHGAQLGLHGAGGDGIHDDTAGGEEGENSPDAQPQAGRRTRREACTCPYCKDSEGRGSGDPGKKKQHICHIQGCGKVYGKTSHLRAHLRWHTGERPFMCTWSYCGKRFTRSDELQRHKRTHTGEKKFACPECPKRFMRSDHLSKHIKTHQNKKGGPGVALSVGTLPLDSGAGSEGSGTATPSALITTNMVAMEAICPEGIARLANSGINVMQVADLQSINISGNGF
In short: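 Read-out is reporter transcript level, measured by RT-PCR and fluorescent capillary electrophoresis after 24 h chemical treatment. System: transiently transfected HepG2 cells reporting endogenous transcription factor activity; gain or loss fitted against DMSO baseline.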

[17] = ATG_SREBP_CIS: Attagene CIS-FACTORIAL HepG2 Assay for human Sterol Regulatory Element Binding (SREBP) (AID 2282962); settings: HepG2 Attagene cis-factorial SREBP reporter, mRNA; actives raise or lower the signal
In short: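 Twenty-four hours after chemical dosing of transfected HepG2 cultures, reporter RNA was converted to cDNA, amplified, end-labelled with 6-FAM and resolved by capillary electrophoresis. Responses were fitted relative to DMSO.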

[18] = target: Signal transducer and activator of transcription 3 (Homo sapiens) (UniProt P40763); test: ATG_STAT3_CIS: Attagene CIS-FACTORIAL HepG2 Assay for human Signal Transducer and Activator of Transcription 3 (STAT3) (AID 2282963); settings: HepG2, Attagene cis-factorial STAT3 reporter transcription; actives raise or lower the signal
Chain of Signal transducer and activator of transcription 3 (Homo sapiens) (P40763 whole entry, looked up): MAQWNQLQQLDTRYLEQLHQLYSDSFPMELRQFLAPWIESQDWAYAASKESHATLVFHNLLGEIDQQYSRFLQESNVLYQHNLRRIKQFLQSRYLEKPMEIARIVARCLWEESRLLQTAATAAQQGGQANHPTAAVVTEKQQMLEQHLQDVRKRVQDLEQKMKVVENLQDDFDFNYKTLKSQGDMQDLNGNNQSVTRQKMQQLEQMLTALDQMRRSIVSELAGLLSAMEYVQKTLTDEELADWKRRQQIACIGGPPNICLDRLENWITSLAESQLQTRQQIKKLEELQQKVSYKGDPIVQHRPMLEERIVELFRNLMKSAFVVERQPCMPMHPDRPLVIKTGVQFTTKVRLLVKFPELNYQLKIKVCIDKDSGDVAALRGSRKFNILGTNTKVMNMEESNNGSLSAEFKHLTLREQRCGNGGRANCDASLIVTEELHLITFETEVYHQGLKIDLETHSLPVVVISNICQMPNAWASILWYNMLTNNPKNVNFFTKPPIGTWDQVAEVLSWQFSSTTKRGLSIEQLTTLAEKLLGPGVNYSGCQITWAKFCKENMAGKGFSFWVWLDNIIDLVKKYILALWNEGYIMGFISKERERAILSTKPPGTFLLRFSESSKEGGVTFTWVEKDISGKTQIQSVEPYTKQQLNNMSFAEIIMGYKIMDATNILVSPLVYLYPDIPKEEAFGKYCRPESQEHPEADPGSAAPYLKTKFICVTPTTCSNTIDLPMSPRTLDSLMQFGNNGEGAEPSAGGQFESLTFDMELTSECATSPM
In short: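 Values derive from bidirectional fits relative to DMSO of reporter mRNA levels, measured by RT-PCR with capillary electrophoresis, in HepG2 cells carrying transiently transfected cis-regulated reporter units and exposed 24 h.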

[19] = ATG_TA_CIS: Attagene CIS-FACTORIAL HepG2 Assay for human TA Basal Promoter (AID 2282964); settings: HepG2 Attagene CIS-factorial TA basal promoter reporter; actives raise or lower the signal
In short: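 Transfected HepG2, 24 h compound exposure; RNA → RT-PCR → FAM primer extension → HpaI cut → CE fluorescence. Gain/loss-of-signal fitted against DMSO negative control. Background-control readout.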

[20] = target: Paired box protein Pax-6 (Homo sapiens) (UniProt P26367); test: ATG_Pax6_CIS: Attagene CIS-FACTORIAL HepG2 Assay for human Paired Box 6 (PAX6) (AID 2282956); settings: HepG2 CIS-FACTORIAL PAX6 reporter transcription, RNA readout; actives raise or lower the signal
Chain of Paired box protein Pax-6 (Homo sapiens) (P26367 whole entry, looked up): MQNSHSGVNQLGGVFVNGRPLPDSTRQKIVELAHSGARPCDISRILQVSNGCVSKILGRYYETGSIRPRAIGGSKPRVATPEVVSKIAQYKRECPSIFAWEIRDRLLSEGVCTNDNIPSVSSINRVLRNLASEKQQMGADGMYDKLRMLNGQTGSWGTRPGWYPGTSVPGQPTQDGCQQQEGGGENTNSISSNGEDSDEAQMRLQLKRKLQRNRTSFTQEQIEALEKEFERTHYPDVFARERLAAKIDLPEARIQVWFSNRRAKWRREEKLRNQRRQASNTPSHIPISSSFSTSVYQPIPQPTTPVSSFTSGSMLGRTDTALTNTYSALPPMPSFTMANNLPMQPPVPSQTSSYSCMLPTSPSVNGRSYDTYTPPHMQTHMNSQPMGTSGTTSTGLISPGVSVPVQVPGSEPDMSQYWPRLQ
In short: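 After twenty-four hours of chemical exposure, transfected HepG2 cells are harvested for RNA. Cis-promoter reporter transcripts are amplified, fluorescently labelled and sized by capillary electrophoresis, with gain and loss of signal scored against DMSO.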

Measured: AC50

CC[C@H](C)[C@@H](C(=O)O)n1sc2ccccc2c1=O
not listed: [20]
inactive: all other assays above

CCCCCCCCCCCCCC[N+](C)(C)C
active: [2] 9.85 µM | [10] 8.9 µM | [17] 6.57 µM and 2.76 µM | [18] 18.1 µM
inactive: [1] | [2] | [3] | [4] | [5] | [6] | [7] | [8] | [9] | [10] | [11] | [20] | [12] | [13] | [14] | [15] | [16] | [18] | [19]

CC(C)(C)c1cc(C(C)(C)C)c(O)c(C(C)(C)C)c1
active: [2] 698 nM and 2.29 µM | [4] 138 µM | [7] 100 µM | [10] 100 µM and 36.8 µM | [12] 3.08 µM and 6.33 µM | [13] 416 nM and 8.82 µM | [16] 80.6 µM | [17] 11.7 µM
inactive: [1] | [3] | [4] | [5] | [7] | [8] | [9] | [11] | [20] | [14] | [15] | [16] | [17] | [18] | [19]

CN1CCC[C@H]1c1cccnc1
not listed: [2] | [3] | [6] | [7] | [9] | [13]
inactive: all other assays above

NCC(F)(F)C(F)(F)C(F)(F)C(F)(F)C(F)(F)C(F)(F)C(F)(F)F
not listed: [6] | [20]
inactive: all other assays above

CC(=O)CC(C)(C)O
active: [12] 25 µM
inactive: [1] | [2] | [3] | [4] | [5] | [7] | [8] | [9] | [10] | [20] | [12] | [13] | [14] | [15] | [16] | [17] | [18] | [19]
